We go through seven compounds from PubChem BioAssay AID624450 (Southern Research Specialized Biocontainment Screening …, 2012).

Active and inactive are the calls of the source. The rule behind the calls is not given here.

The nature of this assay: Vero 76 cell cytotoxicity, cytotoxicity control for VEEV inhibitor project, set 7 (AID 624450). The following applies: Vero 76 cell viability, cytotoxicity counter-screen; series mostly up to 25 µM.
For the compound `CCN1CCN(Cc2nc3ccc([N+](=O)[O-])cc3c(=O)n2C)CC1`, the compound was called inactive.
For `O=c1c2cc([N+](=O)[O-])ccc2nc(CN2CCNCC2)n1-c1ccsc1`, the result was inactive.
With `COc1ccc(-n2c(CN3CCNCC3)nc3ccc([N+](=O)[O-])cc3c2=O)cc1`, the compound was called inactive.
To `COc1cccc(-n2c(CN3CCNCC3)nc3ccc([N+](=O)[O-])cc3c2=O)c1` belongs “inactive”; to `CCN1CCN(Cc2nc3ccc([N+](=O)[O-])cc3c(=O)n2-c2ccccc2F)CC1`, “inactive”.
In the case of `COc1ccccc1-n1c(CN2CCNCC2)nc2ccc([N+](=O)[O-])cc2c1=O`, the call was inactive.
As for `CCN1CCN(Cc2nc3ccc(C(=O)O)cc3c(=O)n2-c2ccccc2)CC1`, the call was inactive.
